Nrf2 ARE act – activates Nrf2 signaling. Potency, µM (titrated, usually from 46.1 µM), inactives show at the highest dose activation, most hits filed as activators. AREc32 ARE-luciferase reporter (MCF7-derived line), luminescence, 24 h. 410,000 tested, 0.31% active; also: potency is read from the fitted curve at half-maximal effect; % of control where 0% means no effect; nearly all actives have a fitted effect of over 65% in size
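Nrf2 activation is followed as ARE-luciferase induction in the AREc32 line after one day of compound treatment; luminescence is read with Steady-Glo.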
BRCA1 expr up – increases BRCA1 expression; MCF7-BRCA1-FFLuc reporter, luminescence, 48 h; response scale: scaled: vehicle 0%, 10 µM genistein 100%; Potency, µM (series often up to 46.1 µM), without a hit: at the top dose activation, most hits filed as activators; 380,000 tested, 1.1% active; AID 624202; also: potency is read from the fitted curve at half-maximal effect; nearly all actives have a fitted effect of over 80% in size
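Cells: MCF7-BRCA1-FFLuc, 2000/well. Exposure: 48 h, 37 °C, 5% CO2. Read: luminescence, 15 min post-substrate. Controls: genistein 10 microM (maximal activation), DMSO (neutral).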
IL2 activator – IL-2 activation; IL-2 activation reporter assay, cell-based qHTS; stimulated with anti-CD3/CD4/CD28 beads; in transgenic mouse T cells; activation, % (series mostly up to about 46 µM); 360,000 tested, 0.065% active; AID 652025; in the data active = activation above about 50%; inconclusive = mostly about 30% to 49%; also: 0% is about no effect
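Unstimulated transgenic mouse T cells, 750 per well, received compound and, after 60 minutes, anti-CD3/anti-CD4 bead plus anti-CD28 stimulation. EGFP and DsRed were quantified after 18 hours.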
ELG1 DNA repair – inhibitors of ELG1-dependent DNA repair in HEK293T cells; HEK293T ELG1-luciferase reporter, luminescence, 16 h; DNA damage induced by 5-fluorouridine; Potency, µM (titrated, usually from 46.1 µM), for inactives: top-dose activity change, negative = inhibition, usual class: inhibitors; 330,000 tested, 2.3% active; AID 504467; also: potency is read from the fitted curve at half-maximal effect; % is scaled to controls: 0 for no effect and ±100 for the full control effect; nearly all actives have a fitted effect of over 55% in size
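Cells (2,000 per well) received 5-fluorouridine plus test compound or DMSO and were incubated 16 hr at 37 °C, 5% CO2. Luciferase activity was read by luminescence 30 min after ONE-Glo addition; signal suppression marked inhibition of damage-induced ELG1 function.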
The depositor's hits bear a star. In the library only some 3.1% were active in any assay of this set; here they are far more common. Unless noted, calls follow the shape of the dose curve; as a rule, active = well fitted curve in the direction sought with a large enough effect; inconclusive = small, poorly fitted or top-dose-only effect, or another doubt; inactive = no such curve, though single readings can be large; an effect the other way counts as inactive or inconclusive.

`CCCCn1c(SCc2nc3ccccc3s2)nc2ccccc2c1=O` gave Nrf2 ARE act -0.4%, BRCA1 expr up -11.4%, IL2 activator -0.6 and ELG1 DNA repair -13.1%.
CCC(C)n1c(NC(=O)c2ccccc2)c(C#N)c2nc3ccccc3nc21 (stereo unspecified) was read as Nrf2 ARE act -0.1%, BRCA1 expr up -68.6%, IL2 activator 0.4 and ELG1 DNA repair inconclusive.
Screening CN(C(=O)C=Cc1ccccc1)c1ccccc1 returned Nrf2 ARE act 8.1%, BRCA1 expr up 71.6% and IL2 activator 0.7.
`O=C(Nc1nnc(-c2ccccc2Cl)o1)c1ccco1` gave Nrf2 ARE act 12.6µM*, BRCA1 expr up 36.8%, IL2 activator 4.8 and ELG1 DNA repair inconclusive.
O=C(CN1Cc2ccccc2C1=O)Nc1cc(F)ccc1F was read as Nrf2 ARE act -0.1%.
CN(c1ncnc(N)c1[N+](=O)[O-])C1CCS(=O)(=O)C1 (stereo unspecified) was read as Nrf2 ARE act 0.0%, BRCA1 expr up 27.4%, IL2 activator 0.2 and ELG1 DNA repair inconclusive.
For COc1ccc(OCCSc2ncccn2)cc1 the results were Nrf2 ARE act 0.3%, BRCA1 expr up inconclusive, IL2 activator -1.4 and ELG1 DNA repair inconclusive.
Screening Cc1cccc(-c2ncc(S(=O)(=O)C(C)(C)C)c(N)n2)c1 returned Nrf2 ARE act 1.8%, BRCA1 expr up 5.01µM*, IL2 activator -4.3 and ELG1 DNA repair inconclusive.
`Cc1ccccc1CN(c1ccc(C(=O)N2CCc3ccccc3C2)cc1)S(C)(=O)=O` gave Nrf2 ARE act 0.6%, BRCA1 expr up -46.2%, IL2 activator 1.1 and ELG1 DNA repair 14.6µM*.
`c1ccc(-n2nnc(-c3nccs3)n2)cc1` gave Nrf2 ARE act 0.3%, BRCA1 expr up 2.82µM* and IL2 activator 0.1.
Cc1ccc(CCN2CC(C(=O)NC3CCC(C)CC3)CC2=O)cc1 (stereo unspecified) was read as Nrf2 ARE act -1.0%, BRCA1 expr up -18.1% and IL2 activator 0.8.
`CNc1ccccc1C(C)(C)c1cc(-c2cccc(Br)c2)no1` gave Nrf2 ARE act 5.1%, BRCA1 expr up -30.5%, IL2 activator -0.4 and ELG1 DNA repair 9.2µM*.
`COc1cc(NC(=O)Cn2c(=O)oc3cc(S(=O)(=O)N4CCCCCC4)ccc32)cc(OC)c1` gave Nrf2 ARE act 0.6%.
Screening COc1ccc(/C=N/NC(=O)c2ccncc2)cc1CN1CCOCC1 returned Nrf2 ARE act 3.2%, BRCA1 expr up -12.9%, IL2 activator -1.8 and ELG1 DNA repair -1.5%.
Screening COc1ccc(C(=O)c2sc3nc(C)cc(-c4cccs4)c3c2N)cc1OC returned Nrf2 ARE act -0.1%, BRCA1 expr up -68.4%, IL2 activator 549.9* and ELG1 DNA repair inconclusive.
Screening O=C(NC(=S)Nc1cc(C(F)(F)F)ccc1Cl)c1ccccc1 returned Nrf2 ARE act 3.16µM*, BRCA1 expr up -35.2%, IL2 activator -0.3 and ELG1 DNA repair 1.1%.
`COC(=O)c1ccccc1NC(=O)c1cc(-c2ccc(Cl)cc2)on1` gave Nrf2 ARE act 0.0%.
Screening CCN=c1scc(-c2ccco2)n1/N=C/c1ccc(O)cc1 returned Nrf2 ARE act 3.0%, BRCA1 expr up inconclusive, IL2 activator -1.7 and ELG1 DNA repair inconclusive.
`COc1ccc(NC(=O)C=C(C)C)cc1Cl` gave Nrf2 ARE act 3.1%, BRCA1 expr up inconclusive and IL2 activator 1.3.
O=C(Nc1nccs1)c1cncc(Br)c1 was read as Nrf2 ARE act 8.8%, BRCA1 expr up 3.55µM*, IL2 activator -0.4 and ELG1 DNA repair inconclusive.
O=C(Nc1cc(Cl)ccc1Cl)c1ccco1 was read as Nrf2 ARE act 12.6µM*, BRCA1 expr up -10.7%, IL2 activator 2.0 and ELG1 DNA repair inconclusive.
Screening CCCCn1c(SCC(=O)Nc2cc(NC(=O)c3ccco3)ccc2C)nc2ccccc2c1=O returned Nrf2 ARE act -0.3%, BRCA1 expr up -30.7%, IL2 activator -0.9 and ELG1 DNA repair 16.4µM*.
O=C(Nc1ccc2c(c1)C(=O)c1ccccc1-2)c1ccccc1 was read as Nrf2 ARE act inconclusive, BRCA1 expr up 2.82µM* and IL2 activator 0.1.
CC(C)Cn1nc(NC(=O)c2cccs2)c2cc3ccccc3nc21 was read as Nrf2 ARE act -0.1%, BRCA1 expr up -10.6%, IL2 activator 1.8 and ELG1 DNA repair 20.6µM*.
For COc1ccc(CCNc2nc(-c3ccc(O)cc3)cs2)cc1OC the results were Nrf2 ARE act 19.0%, BRCA1 expr up -38.8%, IL2 activator -0.1 and ELG1 DNA repair 23.1µM*.
O=c1[nH]c(C2CCN(S(=O)(=O)Cc3ccccc3)CC2)nc2c1nnn2Cc1ccccc1 was read as Nrf2 ARE act 0.5%, BRCA1 expr up -9.5%, IL2 activator -2.7 and ELG1 DNA repair 23.1µM*.
`CCc1ccc(C2CC(=O)c3c([nH]c(C(=O)OCCOc4ccccc4)c3C)C2)cc1` (stereo unspecified) gave Nrf2 ARE act 0.7%.
For COc1ccc(-[n+]2c(C)cc(/C=C3\Sc4ccccc4N3C)cc2C)cc1 the results were Nrf2 ARE act -1.6%, BRCA1 expr up -24.4%, IL2 activator 25.2 and ELG1 DNA repair 18.3µM*.
`Cc1ccc(Cn2nc(C)cc2C(=O)Nc2ccccc2Cl)cc1` gave Nrf2 ARE act 0.5%, BRCA1 expr up 3.98µM*, IL2 activator -0.8 and ELG1 DNA repair inconclusive.
For Cc1c(C(=O)NCc2ccccc2)oc2ccc(S(=O)(=O)N3CCCC3)cc12 the results were Nrf2 ARE act 1.7%, BRCA1 expr up -5.0%, IL2 activator -1.9 and ELG1 DNA repair 14.6µM*.
`Cc1cc(N2CCOCC2)nc2ccc(NC(=S)N3CCN(c4ccccc4)CC3)cc12` gave Nrf2 ARE act 2.7%, BRCA1 expr up 32.9%, IL2 activator -3.9 and ELG1 DNA repair 13.1%.
O=[N+]([O-])c1ncccc1OCc1ccc(Cl)c(Cl)c1 was read as Nrf2 ARE act 5.4%, BRCA1 expr up 7.08µM*, IL2 activator -0.4 and ELG1 DNA repair inconclusive.
For Cc1cccc(-c2noc(-c3cc(C(C)C)[nH]n3)n2)c1 the results were Nrf2 ARE act -2.4%.
Cc1ccc(CCNC(=O)c2sc3ncccc3c2-n2c(C)ccc2C)cc1 was read as Nrf2 ARE act 5.4%.
For COc1cc(OC)cc(C(=O)N[C@H](C(=O)Nc2nc(-c3ccc(OC)c(OC)c3)cs2)C(C)C)c1 the results were Nrf2 ARE act 4.0%, BRCA1 expr up -63.2%, IL2 activator 0.1 and ELG1 DNA repair 20.6µM*.
For CC(CCc1ccccc1)NC(=O)C1CCCN(c2nnc(-n3cccc3)s2)C1 (stereo unspecified) the results were Nrf2 ARE act 4.3%, BRCA1 expr up 0.0%, IL2 activator -5.2 and ELG1 DNA repair inconclusive.
`COc1ccc(OC)c(CNC(=O)Cn2ncc3c([nH]c4ccc(C)cc43)c2=O)c1` gave Nrf2 ARE act 0.6%.
Screening COC(=O)Cn1c(C)nc2c(sc3nc(C)cc(C)c32)c1=O returned Nrf2 ARE act 2.5%, BRCA1 expr up 6.31µM*, IL2 activator 0.4 and ELG1 DNA repair inconclusive.
